Test [1] has as its system Wnt5a (protein binding on small-molecule microarray). Put plainly: Wnt5a binders on small-molecule microarray, primary screen, biophysical, 635/667 nm fluorescence (AID 1142).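 Note: fluorescence read at 667 nm with signal to noise per printed feature.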 The settings on record: 635 nm fluorescence, higher = more signal.
Test [2] is described as follows: cell viability in Huh7 cells, primary screen, cytotoxicity control for HCV replication inhibitor project, CellTiter-Glo luminescence, basal, 48 h (AID 1143).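 Note: Huh7 hepatoma cells carrying a hepatitis C replication reporter with no stimulus; test concentration not given here.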 The settings on record: Huh7 HCV replicon, higher = more signal, called active from +8 up or from −8 down. A general note: In ATP-based viability assays light output follows the ATP content of the culture.
The nature of test [3]: P. aeruginosa biofilm formation inhibitors, primary screen, PAO1 strain, BacTiter-Glo luminescence, LB-PBS (AID 1144). The conditions noted are these: 12 h, higher = more signal.
Test [4] can be described thus: CREB reporter modulators without forskolin, primary screen, cell-based, PC12, CRE-LacZ reporter, unstimulated (AID 1145). The settings on record: no forskolin, luminescence, 4.5 h, higher = more signal, called active from +8 up or from −8 down.
Test [5] is described as follows: CREB reporter modulators under forskolin, primary screen, cell-based, PC12, CRE-LacZ reporter, forskolin-stimulated (AID 1146).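 Note: PC12 cells with 6xCRE LacZ reporter stimulated by forskolin 10 µM; beta-galactosidase reporter signal reflecting CREB driven transcription.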 The conditions noted are these: luminescence, 4.5 h, higher = more signal, called active from +8 up or from −8 down.
Test [6] deals with Streptavidin (Streptomyces avidinii) (UniProt P22629). Put plainly: streptavidin binders on small-molecule microarray, primary screen, artefact control for SMM compound annotation, biophysical, 635/667 nm fluorescence (AID 1147).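 Note: signal reflects streptavidin binding to arrayed compounds as a control protein.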 The conditions noted are these: streptavidin binding, higher = more signal.
A short description of test [7]: small-molecule binders of probe aInhba, primary screen, biochemical, small-molecule microarray, 635/667 nm fluorescence (AID 1148).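 Note: score merges 667nm spot fluorescence with signal-to-noise for antibody binding to printed compounds.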 The settings on record: higher = more signal.
The target of test [8] is Torsin-1A (Homo sapiens) (UniProt O14656). Put plainly: torsin A binders from cell lysate, primary screen, small-molecule microarray, wild-type, 635/667 nm (AID 1149). The conditions noted are these: COS7 hTOR1A-WT lysate, 635 nm fluorescence, higher = more signal.
Test [9] has the same target. Put plainly: small-molecule binders of mutant TOR1A in lysate, primary screen, cell lysate, small-molecule microarray, COS7 lysate, 635/667 nm fluorescence (AID 1150).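 Note: score pools 667 nm emission and signal to noise measuring lysate protein binding.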 The settings on record: COS7 hTOR1A mutant lysate, 635 nm fluorescence, higher = more signal.
In test [10] the test system is Sonic hedgehog protein (Shh). The test can be described thus: small-molecule binders of Shh protein, primary screen, biochemical, small-molecule microarray, 635/667 nm fluorescence (AID 1151).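 Note: Shh protein binding to compounds spotted on small-molecule microarray slides; score combines spot fluorescence intensity with signal-to-noise across triplicate slides.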 The settings on record: small-molecule microarray binding, 635 nm fluorescence; higher = more signal.
Test [11] is described as follows: E. coli DRC41 culture turbidity changes, primary screen, E. coli filamentation inducer project, strain DRC41, OD650, 48 h (AID 1152).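 Note: E. coli MC1000 strain DRC41 lacking acrAB efflux pump and sulA.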 The settings on record: E. coli DRC41 (acrAB sulA), higher = more signal, called active from +8 up or from −8 down.
Test [12] is described as follows: small-molecule binders of probe aLefty1, primary screen, biochemical, small-molecule microarray, 635/667 nm fluorescence (AID 1153).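 Note: score merges spot fluorescence with signal-to-noise ratio from the scanned slide images.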 The settings on record: higher = more signal.
The nature of test [13]: PSAC antagonists in infected red cells, primary screen, cell-based, P. falciparum Indochina, OD700, 1 h (AID 1154). The settings on record: P. falciparum Indochina infected RBC osmotic lysis, higher = more signal, called active from +8 up or from −8 down.
Test [14] is described as follows: PSAC antagonists in infected red cells, primary screen, cell-based, P. falciparum Indochina, OD700, 2 h (AID 1155).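 Note: lysis reports solute entry through the parasite surface anion channel PSAC; channel blockers reduce lysis of infected cells.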 The conditions noted are these: P. falciparum Indochina infected erythrocytes, osmotic lysis OD700; higher = more signal, called active from +8 up or from −8 down.
The nature of test [15]: osmotic lysis modulators in infected erythrocytes, primary screen, PSAC antagonist project, cell-based, P. falciparum Indochina, OD700, 3 h (AID 1156). The settings on record: higher = more signal, called active from +8 up or from −8 down.
Test [16] in a line: PSAC antagonists in infected red cells, primary screen, cell-based, P. falciparum Indochina, OD700, 18 h (AID 1157). The settings on record: P. falciparum Indochina infected erythrocytes, osmotic lysis OD700, 18 h; higher = more signal, called active from +8 up or from −8 down.
The nature of test [17]: modulators of S6 phosphorylation in cells, primary screen, cell-based, A549, cytoblot, luminescence, serum-stimulated (AID 1158).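 Note: serum-stimulated A549 lung adenocarcinoma cells; signal is phosphorylated S6 detected by cytoblot immunostaining with HRP secondary.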 The conditions noted are these: A549 phospho-S6 cytoblot, 5 h, higher = more signal.
Test [18] addresses NADPH oxidase 2 (Homo sapiens) (UniProt P04839). Put plainly: NOX2-dependent H2O2 signal modulators, primary screen, NOX inhibitor project, cell-based, HEK293-NOX2, PMA-stimulated, Amplex Red fluorescence (AID 1159). Note: test concentration not given here. The settings on record: 45 min, higher = more signal, called active from +8 up or from −8 down.
Test [19] deals with NADPH oxidase 4 (Homo sapiens) (UniProt Q9NPH5). The test can be described thus: NOX4-dependent H2O2 signal modulators, primary screen, NOX inhibitor project, cell-based, HEK293-NOX4, tetracycline-induced, Amplex Red fluorescence (AID 1160). The settings on record: 45 min, higher = more signal, called active from +8 up or from −8 down.
The target of test [20] is NADPH oxidase 5 (Homo sapiens) (UniProt Q96PH1). The test can be described thus: NOX5-dependent H2O2 signal modulators, primary screen, NOX inhibitor project, cell-based, HEK293-NOX5, Amplex Red fluorescence (AID 1161). The conditions noted are these: HEK293-NOX5, ionomycin, 45 min, higher = more signal.

Active and inactive are the calls of the source. Unless noted, the rule behind the calls is not given here.

Chain of NADPH oxidase 5 (Homo sapiens) (Q96PH1 whole entry, looked up): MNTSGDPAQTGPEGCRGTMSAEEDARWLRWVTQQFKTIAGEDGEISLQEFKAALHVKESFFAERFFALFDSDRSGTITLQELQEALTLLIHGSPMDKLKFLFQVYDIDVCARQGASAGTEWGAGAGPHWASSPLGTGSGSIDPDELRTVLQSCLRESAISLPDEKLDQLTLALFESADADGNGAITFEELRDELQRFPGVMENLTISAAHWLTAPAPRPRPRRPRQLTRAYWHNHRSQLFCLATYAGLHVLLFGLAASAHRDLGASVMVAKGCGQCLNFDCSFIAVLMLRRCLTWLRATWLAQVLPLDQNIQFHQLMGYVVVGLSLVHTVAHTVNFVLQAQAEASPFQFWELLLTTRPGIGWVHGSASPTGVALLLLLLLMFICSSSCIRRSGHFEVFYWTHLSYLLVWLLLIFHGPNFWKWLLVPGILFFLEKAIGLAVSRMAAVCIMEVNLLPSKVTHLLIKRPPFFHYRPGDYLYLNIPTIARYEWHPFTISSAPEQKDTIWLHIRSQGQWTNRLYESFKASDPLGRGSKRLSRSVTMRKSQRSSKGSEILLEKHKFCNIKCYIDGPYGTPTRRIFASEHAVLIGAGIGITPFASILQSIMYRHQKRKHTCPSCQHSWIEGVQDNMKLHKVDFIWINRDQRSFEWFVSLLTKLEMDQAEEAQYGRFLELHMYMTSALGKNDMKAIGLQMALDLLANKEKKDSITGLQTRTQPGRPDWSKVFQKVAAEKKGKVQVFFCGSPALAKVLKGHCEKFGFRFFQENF
Chain of NADPH oxidase 2 (Homo sapiens) (P04839 whole entry, looked up): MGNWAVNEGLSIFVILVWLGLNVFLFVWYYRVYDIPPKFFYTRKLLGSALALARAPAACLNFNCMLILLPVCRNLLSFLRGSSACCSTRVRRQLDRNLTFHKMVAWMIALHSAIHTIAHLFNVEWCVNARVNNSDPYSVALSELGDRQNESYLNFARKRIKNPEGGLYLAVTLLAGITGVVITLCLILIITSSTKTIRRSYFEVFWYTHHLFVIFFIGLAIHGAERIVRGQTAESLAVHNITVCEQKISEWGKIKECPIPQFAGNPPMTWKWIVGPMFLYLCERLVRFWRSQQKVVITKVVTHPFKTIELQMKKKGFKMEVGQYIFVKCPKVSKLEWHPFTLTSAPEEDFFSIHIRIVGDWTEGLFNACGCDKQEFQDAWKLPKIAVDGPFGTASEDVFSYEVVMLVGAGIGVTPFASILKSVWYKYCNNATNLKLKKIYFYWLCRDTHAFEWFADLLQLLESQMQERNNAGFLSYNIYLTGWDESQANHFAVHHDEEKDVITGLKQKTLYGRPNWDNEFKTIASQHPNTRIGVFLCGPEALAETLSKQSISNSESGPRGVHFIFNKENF
Chain of NADPH oxidase 4 (Homo sapiens) (Q9NPH5 whole entry, looked up): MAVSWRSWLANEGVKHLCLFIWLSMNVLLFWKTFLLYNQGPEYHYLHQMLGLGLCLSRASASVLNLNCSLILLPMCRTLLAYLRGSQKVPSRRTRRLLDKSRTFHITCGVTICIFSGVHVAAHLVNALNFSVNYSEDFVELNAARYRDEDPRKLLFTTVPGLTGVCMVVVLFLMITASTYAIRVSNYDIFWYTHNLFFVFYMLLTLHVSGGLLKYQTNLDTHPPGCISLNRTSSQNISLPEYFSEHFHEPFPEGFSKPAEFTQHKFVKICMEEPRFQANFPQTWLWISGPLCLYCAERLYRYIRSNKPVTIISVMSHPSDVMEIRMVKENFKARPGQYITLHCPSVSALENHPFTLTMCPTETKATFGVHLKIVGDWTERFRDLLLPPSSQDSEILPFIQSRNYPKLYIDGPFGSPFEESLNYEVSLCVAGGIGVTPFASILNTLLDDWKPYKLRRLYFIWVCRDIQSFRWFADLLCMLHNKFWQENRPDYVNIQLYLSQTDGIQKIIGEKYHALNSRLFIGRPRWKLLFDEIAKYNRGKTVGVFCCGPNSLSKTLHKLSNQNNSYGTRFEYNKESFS
Chain of Torsin-1A (Homo sapiens) (O14656 whole entry, looked up): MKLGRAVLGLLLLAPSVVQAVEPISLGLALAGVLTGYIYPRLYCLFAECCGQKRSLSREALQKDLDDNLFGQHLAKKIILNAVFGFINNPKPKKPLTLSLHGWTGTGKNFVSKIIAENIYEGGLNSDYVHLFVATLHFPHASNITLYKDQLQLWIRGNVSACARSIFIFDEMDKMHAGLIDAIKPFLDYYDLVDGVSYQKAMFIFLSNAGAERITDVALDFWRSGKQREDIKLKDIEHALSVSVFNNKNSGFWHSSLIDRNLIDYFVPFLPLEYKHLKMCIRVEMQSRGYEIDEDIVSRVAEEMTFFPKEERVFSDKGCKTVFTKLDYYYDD
Chain of Streptavidin (Streptomyces avidinii) (P22629 whole entry, looked up): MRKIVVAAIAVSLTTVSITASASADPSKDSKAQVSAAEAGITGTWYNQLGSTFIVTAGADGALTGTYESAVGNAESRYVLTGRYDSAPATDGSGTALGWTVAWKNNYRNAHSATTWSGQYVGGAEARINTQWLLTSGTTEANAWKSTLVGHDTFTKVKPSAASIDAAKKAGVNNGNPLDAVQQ

Take `O=C1C[C@@H](O)[C@@H](O)[C@@H]2[C@@H]3C(=O)N(C4CCCCC4)C(=O)[C@@H]3CC[C@@H]12`: the composite z-score in test [1] is 0.0446; in test [6], 0.148; in [7], -0.145; in the test with Torsin-1A (Homo sapiens) [8], -0.0977; with Torsin-1A (Homo sapiens) [9] it was 0.311; in [10], 0.684. Moreover, in test [12], the composite z-score was -0.395. Moreover, the z-score is 0.0366 (inactive) in test [2]; 0.749 (inactive) in test [3]; -0.0223 (inactive) in [4]; -0.393 (inactive) in [5]; -0.348 (inactive) in test [11]; 0.733 (inactive) in test [13]. The z-score in test [14] is 0.14 (inactive); in [15] it was 0.265 (inactive); in test [16], -0.0387 (inactive); in [17] it was -0.604; in test [18] it was -0.0439 (inactive); in test [19], 0.468 (inactive). In addition, the z-score in test [20] was found to be 0.0192.
For the compound `O=C1CCCC=C1C(O)COCc1ccccc1` (stereo not given), the composite z-score is 0.154 in test [1]; 1.42 in [6]; -0.238 in [7]; -0.465 with Torsin-1A (Homo sapiens) [8]; -0.0394 with Torsin-1A (Homo sapiens) [9]; 0.124 in test [10]. In addition, in [12], the composite z-score was -0.194. The z-score in test [2] is 0.78 (inactive); in test [3], 0.616 (inactive); in test [4], 0.109 (inactive); in [5] it was 0.0658 (inactive); in test [11], -0.245 (inactive); in test [13], 0.782 (inactive). For the same compound, the z-score in test [14] is 0.36 (inactive); in test [15] it was -0.0291 (inactive); in test [16] it was -0.0223 (inactive); in test [17], -0.338; in test [18], 0.237 (inactive); in test [19], 0.733 (inactive). Moreover, the z-score in [20] stood at 0.63.
As for `CC(C)=CCCC(C)=CCON=C1C[C@@H](O)[C@@H](O)[C@@H]2[C@@H]3C(=O)N(c4cccc(Oc5ccccc5)c4)C(=O)[C@@H]3CC[C@H]12`, the composite z-score in test [1] is -0.022; in test [6], -0.11; in [7] it was -0.128; with Torsin-1A (Homo sapiens) [8], 0.575; with Torsin-1A (Homo sapiens) [9], 0.704; in test [10], 1.51. The compound further registered a composite z-score in [12] of 0.0363. Moreover, the z-score in [2] is -1.47 (inactive); in test [3], 1.73 (inactive); in test [4], -0.205 (inactive); in [5], -0.158 (inactive); in test [11] it was 0.349 (inactive); in test [13], 2.26 (inactive). For the same compound, the z-score in [14] was 1.25 (inactive); in test [15] it was 0.17 (inactive); in test [16] it was 0.722 (inactive); in test [17], 0.34; in test [18] it was -1.35 (inactive); in [19] it was 0.0399 (inactive). This compound had a z-score in [20] of -0.583.
In the case of `CCOC(=O)NN=C1C[C@@H](O)[C@@H](O)[C@@H]2[C@@H]3C(=O)N(CC)C(=O)[C@@H]3CC[C@H]12`, the composite z-score in [1] is 0.0375; in test [6], 0.0571; in [7], -0.252; with Torsin-1A (Homo sapiens) [8], 0.399; in the test with Torsin-1A (Homo sapiens) [9], 0.441; in test [10], 0.0046. The compound also had a composite z-score in test [12] of -0.286. Besides, the z-score in test [2] was 0.383 (inactive); in [3], 0.345 (inactive); in [4] it was -0.656 (inactive); in [5] it was -0.628 (inactive); in [11], 0.539 (inactive); in [13], -0.259 (inactive). In addition, the z-score in test [14] is 0.072 (inactive); in [15] it was -0.466 (inactive); in test [16], 0.182 (inactive); in test [17], -0.404; in [18], -1.28 (inactive); in test [19], 0.199 (inactive). Also, the z-score in test [20] stood at 0.534.

These data come from PubChem BioAssay.
